For 9 molecules, outcome and AC50 results are on record in PubChem BioAssay (EPA / NIEHS).

Assay [1] is described as follows: ATG_GRE_CIS: Attagene CIS-FACTORIAL HepG2 Assay for human Glucocorticoid Response Elements (GRE) (AID 2282947; active means hit-call score of the fitted dose curve at least 0.9, where 1 is the maximum; inactive means score below 0.9). The conditions noted are these: HepG2 GRE cis-reporter, Attagene multiplex mRNA; actives raise or lower the signal. Put shortly:
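Fluorescence intensity of reporter-specific cDNA fragments, separated by capillary electrophoresis, provides the signal. Constructs carry cis-regulating promoters in transiently transfected HepG2 liver cells; 24 h incubation; fitting is bidirectional against DMSO.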

A short description of assay [2]: ATG_PBREM_CIS: Attagene CIS-FACTORIAL HepG2 Assay for human Phenobarbital-responsive Enhancer Module (PBREM) (AID 2282955; active means hit-call score of the fitted dose curve at least 0.9, where 1 is the maximum; inactive means score below 0.9). The following applies: HepG2 PBREM cis-reporter, Attagene multiplexed transcription; actives raise or lower the signal. Put shortly:
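Reporter mRNA read by RT-PCR, 6-FAM primer extension, HpaI digestion and capillary electrophoresis. Transfected HepG2 cells, 24 h compound exposure. Gain or loss of signal fitted bidirectionally relative to DMSO baseline.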

Assay [3] addresses Transcription factor Sp1 (Homo sapiens) (UniProt P08047). Kind of assay: ATG_Sp1_CIS: Attagene CIS-FACTORIAL HepG2 Assay for human Specificity Protein 1 (Sp1) (AID 2282961; active means hit-call score of the fitted dose curve at least 0.9, where 1 is the maximum; inactive means score below 0.9). The following applies: HepG2 Sp1 cis-reporter transcription, actives raise or lower the signal. The method in brief: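 Read-out: fluorescence of 6-FAM-labeled, HpaI-digested RT-PCR products separated by capillary electrophoresis. HepG2 cells carried transfected cis-element reporter units and were exposed to chemicals for 24 h; gain or loss of signal fitted relative to DMSO.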

Assay [4] concerns the target Signal transducer and activator of transcription 3 (Homo sapiens) (UniProt P40763). Kind of assay: ATG_STAT3_CIS: Attagene CIS-FACTORIAL HepG2 Assay for human Signal Transducer and Activator of Transcription 3 (STAT3) (AID 2282963; active means hit-call score of the fitted dose curve at least 0.9, where 1 is the maximum; inactive means score below 0.9). The following applies: HepG2, Attagene cis-factorial STAT3 reporter transcription; actives raise or lower the signal. Put shortly: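 Fluorescence intensity of 6-FAM-labelled reporter fragments, separated by capillary electrophoresis after RT-PCR, gave the signal. Cells were HepG2 transfected with cis-element reporter units and treated 24 h; fitting was bidirectional relative to DMSO.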

The target of assay [5] is Hepatocyte nuclear factor 4-alpha (Homo sapiens) (UniProt P41235). Nature of the assay: ATG_HNF4a_TRANS: Attagene TRANS-FACTORIAL HepG2 Assay for human Hepatocyte Nuclear Factor 4 alpha (HNF4a) (AID 2282982). The following applies: HepG2 HNF4a transactivation reporter, mRNA readout. The method in brief: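 Endpoint reflects transcriptional activation of a GAL4-UAS reporter by an HNF4a-GAL4 chimera in transfected HepG2 cells, 24 h post-dosing. Fluorescence from RT-PCR products separated by capillary electrophoresis; DMSO baseline.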
Sequence of Hepatocyte nuclear factor 4-alpha (Homo sapiens) (P41235 whole entry, looked up, the tested form may be a part): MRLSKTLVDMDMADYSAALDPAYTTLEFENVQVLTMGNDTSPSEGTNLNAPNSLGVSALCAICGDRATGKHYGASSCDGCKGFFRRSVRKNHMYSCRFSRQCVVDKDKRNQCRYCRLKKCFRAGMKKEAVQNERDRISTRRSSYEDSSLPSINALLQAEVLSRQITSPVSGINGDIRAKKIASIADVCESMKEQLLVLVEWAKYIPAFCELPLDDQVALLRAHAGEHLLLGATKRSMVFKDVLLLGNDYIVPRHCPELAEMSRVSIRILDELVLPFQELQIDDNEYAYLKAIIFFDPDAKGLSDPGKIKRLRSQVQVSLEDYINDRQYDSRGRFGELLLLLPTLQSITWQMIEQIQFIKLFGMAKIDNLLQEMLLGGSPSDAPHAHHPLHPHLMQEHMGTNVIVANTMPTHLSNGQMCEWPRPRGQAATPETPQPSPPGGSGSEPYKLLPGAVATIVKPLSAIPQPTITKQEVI

Assay [6] in a line: ATG_M_06_TRANS: Attagene TRANS-FACTORIAL HepG2 Assay for M06 Transcription Factor (Internal Marker) (AID 2282983). The following applies: HepG2 Attagene TRANS M06 internal marker reporter. The method in brief: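 Background control endpoint: reporter mRNA from transiently transfected HepG2 after 24 h dosing, detected by RT-PCR with capillary electrophoresis fluorescence. Analysed for gain versus DMSO.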

In assay [7] the target is Transcriptional activator Myb (Homo sapiens) (UniProt P10242). Kind of assay: ATG_Myb_CIS: Attagene CIS-FACTORIAL HepG2 Assay for human Myeloblastosis (Myb) Proto-Oncogene Transcription Factor (AID 2282986; active means hit-call score of the fitted dose curve at least 0.9, where 1 is the maximum; inactive means score below 0.9). The following applies: HepG2 Attagene CIS-FACTORIAL Myb reporter transcription; actives raise or lower the signal. The method in brief: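 HepG2, transient MRTU transfection (cis-element promoters, endogenous TF activity), 24 h compound exposure. Readout: reporter mRNA via RT-PCR, 6-FAM labeling, HpaI digest, capillary electrophoresis. Gain/loss fit vs DMSO.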
Sequence of Transcriptional activator Myb (Homo sapiens) (P10242 whole entry, looked up): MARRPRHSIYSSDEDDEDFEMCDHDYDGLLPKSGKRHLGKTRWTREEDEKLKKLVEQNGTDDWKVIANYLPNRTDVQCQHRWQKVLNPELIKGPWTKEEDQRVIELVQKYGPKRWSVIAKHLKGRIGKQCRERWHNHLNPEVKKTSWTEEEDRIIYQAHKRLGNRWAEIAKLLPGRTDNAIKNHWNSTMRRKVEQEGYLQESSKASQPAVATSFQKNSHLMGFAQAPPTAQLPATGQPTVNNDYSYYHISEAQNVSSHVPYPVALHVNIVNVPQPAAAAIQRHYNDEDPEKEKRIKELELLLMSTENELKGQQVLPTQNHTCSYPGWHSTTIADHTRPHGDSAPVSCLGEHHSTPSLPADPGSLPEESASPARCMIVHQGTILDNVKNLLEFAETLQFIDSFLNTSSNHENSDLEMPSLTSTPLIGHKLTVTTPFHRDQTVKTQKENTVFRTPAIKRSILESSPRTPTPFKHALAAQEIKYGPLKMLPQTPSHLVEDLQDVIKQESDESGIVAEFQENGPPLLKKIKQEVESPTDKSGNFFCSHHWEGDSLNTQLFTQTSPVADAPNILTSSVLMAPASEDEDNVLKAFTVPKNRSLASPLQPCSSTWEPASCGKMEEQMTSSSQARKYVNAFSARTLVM

The nature of assay [8]: ATG_NFI_CIS: Attagene CIS-FACTORIAL HepG2 Assay for human Nuclear Factor I (NFI) (AID 2282989; active means hit-call score of the fitted dose curve at least 0.9, where 1 is the maximum; inactive means score below 0.9). The following applies: HepG2 cis-regulatory reporter, NFI response element transcription; actives raise or lower the signal. The method in brief:
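Multiplexed cis-reporter system in human HepG2 cells reports native TF activity as reporter mRNA induction 24 h post-dose. Fragments labelled with 6-FAM, HpaI-digested and resolved by capillary electrophoresis; activity fitted both directions versus DMSO.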

Assay [9] concerns the target Peroxisome proliferator-activated receptor gamma (Homo sapiens) (UniProt P37231). Nature of the assay: ATG_PPARg_TRANS: Attagene TRANS-FACTORIAL HepG2 Assay for human Peroxisome Proliferator-activated Receptor-gamma (PPARg) (AID 2283007). Put shortly:
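Read-out: reporter mRNA induction, detected by fluorescence after RT-PCR and capillary electrophoresis. Transiently transfected human HepG2 liver cells carrying a chimeric NR-Gal4 construct were dosed for 24 h; activity was fitted upward relative to DMSO.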

The target of assay [10] is human Retinoid X Receptor beta (RXRb), RXRB (gene 6257) (UniProt P28702). Kind of assay: ATG_RXRb_TRANS: Attagene TRANS-FACTORIAL HepG2 Assay for human Retinoid X Receptor beta (RXRb) (AID 2283013). Put shortly:
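Readout is reporter transcript induction after 24 h dosing. It is measured by RT-PCR of total RNA followed by fluorescent capillary electrophoresis. HepG2 liver cells carry transfected multiple reporter units driven by an exogenous RXRb-Gal4 fusion; activity is relative to DMSO.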

Assay [11] in a line: TOX21_p53_BLA_p2_viability: Viability Assessment in the Tox21 HCT-116 p53 Agonism Beta-lactamase Assay, Phase 2 (AID 2283591).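 Further: compound exposure lasted 16 h at 37 °C; actives lower the ATP signal meaning cytotoxicity.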 The method in brief: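 HCT116 p53-bla cells, 4000/well, dosed after 5 h plating (217-fold dilution of DMSO stocks) and incubated 16 h at 37C. Viability taken as cellular ATP by CellTiter-Glo luminescence after 30 min RT; signal loss marks cytotoxicity.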

The target in assay [12] is Cellular tumor antigen p53 (Homo sapiens) (UniProt P04637). Kind of assay: TOX21_p53_BLA_p2_ratio: Tox21 HCT-116 p53 Agonism Beta-lactamase Assay, Ratio, Phase 2 (AID 2283592). The method in brief: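 Plated HCT116 p53-bla cells (4000/well) received compound after 5 h, then 16 h at 37C/5% CO2. CCF4-AM added, 2 h RT. Ratio of 460 to 530 nm emission taken as the p53 reporter signal.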
Sequence of Cellular tumor antigen p53 (Homo sapiens) (P04637 whole entry, looked up): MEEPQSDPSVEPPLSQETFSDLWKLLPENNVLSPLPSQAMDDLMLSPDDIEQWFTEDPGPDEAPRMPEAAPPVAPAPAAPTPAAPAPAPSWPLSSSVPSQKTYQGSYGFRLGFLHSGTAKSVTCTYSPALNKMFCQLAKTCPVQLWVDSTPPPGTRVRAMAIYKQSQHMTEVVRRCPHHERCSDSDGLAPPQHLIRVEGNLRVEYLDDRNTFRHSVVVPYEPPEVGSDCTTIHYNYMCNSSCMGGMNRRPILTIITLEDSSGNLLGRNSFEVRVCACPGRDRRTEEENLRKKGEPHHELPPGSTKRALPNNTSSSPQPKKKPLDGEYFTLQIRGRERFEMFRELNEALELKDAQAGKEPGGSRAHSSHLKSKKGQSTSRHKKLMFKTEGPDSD

For assay [13] the target is unchanged. Kind of assay: TOX21_p53_BLA_p3_ratio: Tox21 HCT-116 p53 Agonism Beta-lactamase Assay, Ratio, Phase 3 (AID 2283596). The method in brief:
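Cells were seeded at 4000/well, rested 5 h at 37C, then dosed with DMSO compound solutions (217-fold dilution) for 16 h. CCF4-AM substrate was loaded for 2 h at room temperature, and the 460/530 nm emission ratio was fitted for gain of signal versus DMSO.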

Assay [14] can be described thus: TOX21_p53_BLA_p4_viability: Viability Assessment in the Tox21 HCT-116 p53 Agonism Beta-lactamase Assay, Phase 4 (AID 2283597).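 Further: hits lower the luminescence signal meaning cytotoxicity.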 The method in brief:
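Readout: ATP luminescence (CellTiter-Glo), measured 30 min after reagent addition at RT. The reagent followed a 2 h CCF4-AM incubation, and the cells had been exposed to compound for 16 h at 37C.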

Assay [15] addresses Cellular tumor antigen p53 (Homo sapiens) (UniProt P04637). Kind of assay: TOX21_p53_BLA_p5_ratio: Tox21 HCT-116 p53 Agonism Beta-lactamase Assay, Ratio, Phase 5 (AID 2283599). The method in brief: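 HCT-116 p53-bla cells (4000/well) plated 5 h, dosed with compound (217-fold DMSO dilution) for 16 h at 37 C; CCF4-AM substrate 2 h at room temperature. Activity is the 460/530 nm emission ratio (405 nm excitation), fitted in gain-of-signal direction versus DMSO.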

The target is the same in assay [16]. Kind of assay: TOX21_p53_BLA_p4_ratio: Tox21 HCT-116 p53 Agonism Beta-lactamase Assay, Ratio, Phase 4 (AID 2283601). Put shortly:
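HCT-116 p53 beta-lactamase reporter cells (4000/well) preincubated 5 h, then compound (217-fold dilution of DMSO stock) for 16 h at 37C. CCF4-AM substrate added 2 h at room temperature; 460/530 nm emission ratio fitted upward versus DMSO.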

Assay [17] is described as follows: ATG_RORE_CIS: Attagene CIS-FACTORIAL HepG2 Assay for human RAR-related Orphan Receptor Element (RORE) (AID 2282959; active means hit-call score of the fitted dose curve at least 0.9, where 1 is the maximum; inactive means score below 0.9). The following applies: HepG2 Attagene cis-factorial RORE reporter, mRNA; actives raise or lower the signal. The method in brief:
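Readout: fluorescent reporter mRNA by RT-PCR plus capillary electrophoresis, 24 h after dosing transfected HepG2 cells. Endogenous transcription factor activity on a cis promoter element is measured. Gain or loss of signal fitted against DMSO.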

Assay [18] is described as follows: ATG_M_32_TRANS: Attagene TRANS-FACTORIAL HepG2 Assay for M32 Transcription Factor (Internal Marker) (AID 2282984).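 Further: transcript level of a background control reporter unit measured by RT-PCR and capillary electrophoresis.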 The conditions noted are these: HepG2 Attagene TRANS M32 internal marker reporter. The method in brief:
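Internal-marker readout from a multiplexed transcription reporter panel. HepG2 cells were transfected with GAL4-UAS reporter units, treated 24 hours, and reporter transcript levels determined by fluorescence after RT-PCR and capillary separation.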

A short description of assay [19]: ACEA_ER_AUC_viability: ACEA Biosciences xCELLigence Real-Time Cell Analysis on Estrogen Receptor Agonism for Viability (AID 2283782).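 Further: hit means loss of impedance signal meaning reduced cell growth or viability.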 Put shortly: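 Read-out: real-time electrical impedance (RT-CES) area under curve, loss of signal taken as reduced viability, normalized to DMSO baseline. T-47D cells, charcoal-stripped serum medium, compounds up to 100 uM final, continuous exposure, 80 h.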

Assay [20] can be described thus: TOX21_p53_BLA_p5_viability: Viability Assessment in the Tox21 HCT-116 p53 Agonism Beta-lactamase Assay, Phase 5 (AID 2283600). Put shortly: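 Workflow: seed 4000 cells per well, wait 5 h, add compounds (DMSO, 217-fold dilution), incubate 16 h, load CCF4-AM 2 h, add CellTiter-Glo, read luminescence after 30 min.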

SMILES strings stand for the structures. Results filed as inconclusive are left out. The source made the active and inactive calls. How the source made its calls, unless noted: active means hit-call score of the fitted dose curve at least 0.9, where 1 is the maximum; inconclusive means response in the unintended direction; inactive means score below 0.9.

Sequence of Signal transducer and activator of transcription 3 (Homo sapiens) (P40763 whole entry, looked up, the tested form may be a part): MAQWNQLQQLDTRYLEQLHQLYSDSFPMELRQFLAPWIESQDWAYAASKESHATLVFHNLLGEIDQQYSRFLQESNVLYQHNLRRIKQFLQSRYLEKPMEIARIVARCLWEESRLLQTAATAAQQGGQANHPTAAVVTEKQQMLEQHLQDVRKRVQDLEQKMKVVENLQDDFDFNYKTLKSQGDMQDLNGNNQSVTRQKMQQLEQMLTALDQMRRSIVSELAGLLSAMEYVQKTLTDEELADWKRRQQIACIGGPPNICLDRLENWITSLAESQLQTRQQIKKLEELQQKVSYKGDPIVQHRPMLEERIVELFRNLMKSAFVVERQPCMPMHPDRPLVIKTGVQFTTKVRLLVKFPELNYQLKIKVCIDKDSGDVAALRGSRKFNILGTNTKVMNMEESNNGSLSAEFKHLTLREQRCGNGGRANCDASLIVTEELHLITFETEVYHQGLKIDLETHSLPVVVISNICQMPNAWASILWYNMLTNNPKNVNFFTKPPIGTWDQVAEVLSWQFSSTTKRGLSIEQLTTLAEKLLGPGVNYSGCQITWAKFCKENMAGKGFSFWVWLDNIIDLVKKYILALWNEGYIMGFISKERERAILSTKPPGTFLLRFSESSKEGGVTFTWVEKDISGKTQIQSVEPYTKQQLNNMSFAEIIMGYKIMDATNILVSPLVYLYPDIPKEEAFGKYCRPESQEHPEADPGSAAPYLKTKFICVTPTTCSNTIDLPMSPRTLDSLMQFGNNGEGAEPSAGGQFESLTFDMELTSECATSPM
Sequence of Peroxisome proliferator-activated receptor gamma (Homo sapiens) (P37231 whole entry, looked up, the tested form may be a part): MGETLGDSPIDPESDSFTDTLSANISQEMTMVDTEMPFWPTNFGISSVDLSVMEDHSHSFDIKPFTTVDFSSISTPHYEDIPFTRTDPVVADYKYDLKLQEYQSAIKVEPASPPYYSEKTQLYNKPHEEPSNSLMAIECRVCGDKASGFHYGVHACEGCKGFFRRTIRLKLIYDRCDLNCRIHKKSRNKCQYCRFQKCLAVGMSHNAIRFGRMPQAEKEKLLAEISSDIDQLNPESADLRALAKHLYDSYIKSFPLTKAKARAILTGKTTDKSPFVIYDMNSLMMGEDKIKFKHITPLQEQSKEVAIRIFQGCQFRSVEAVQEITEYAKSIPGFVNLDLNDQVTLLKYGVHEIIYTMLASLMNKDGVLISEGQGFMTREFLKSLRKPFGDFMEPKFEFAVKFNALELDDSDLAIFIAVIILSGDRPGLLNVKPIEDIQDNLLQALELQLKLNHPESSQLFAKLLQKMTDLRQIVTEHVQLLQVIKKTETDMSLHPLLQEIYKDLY
Sequence of Transcription factor Sp1 (Homo sapiens) (P08047 whole entry, looked up): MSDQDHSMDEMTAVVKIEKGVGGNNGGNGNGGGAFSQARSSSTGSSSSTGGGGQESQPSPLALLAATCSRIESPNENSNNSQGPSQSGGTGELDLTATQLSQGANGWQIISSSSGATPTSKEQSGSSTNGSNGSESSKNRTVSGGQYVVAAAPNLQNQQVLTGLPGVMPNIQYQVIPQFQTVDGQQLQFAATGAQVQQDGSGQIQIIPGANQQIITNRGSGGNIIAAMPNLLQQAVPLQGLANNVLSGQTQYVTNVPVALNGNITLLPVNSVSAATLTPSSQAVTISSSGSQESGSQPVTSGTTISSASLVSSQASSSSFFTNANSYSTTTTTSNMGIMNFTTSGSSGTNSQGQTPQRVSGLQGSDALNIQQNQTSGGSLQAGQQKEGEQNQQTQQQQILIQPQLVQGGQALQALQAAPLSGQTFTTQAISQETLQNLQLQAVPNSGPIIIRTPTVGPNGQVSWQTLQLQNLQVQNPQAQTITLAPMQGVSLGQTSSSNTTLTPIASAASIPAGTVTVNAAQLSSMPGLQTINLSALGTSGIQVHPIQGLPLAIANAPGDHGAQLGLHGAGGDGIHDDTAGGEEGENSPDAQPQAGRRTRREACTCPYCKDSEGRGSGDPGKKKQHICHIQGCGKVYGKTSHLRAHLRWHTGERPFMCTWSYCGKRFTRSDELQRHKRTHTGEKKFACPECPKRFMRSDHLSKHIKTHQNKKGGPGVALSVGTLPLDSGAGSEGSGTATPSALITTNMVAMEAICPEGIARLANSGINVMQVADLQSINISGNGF
Sequence of human Retinoid X Receptor beta (RXRb), RXRB (gene 6257) (P28702 whole entry, looked up, the tested form may be a part): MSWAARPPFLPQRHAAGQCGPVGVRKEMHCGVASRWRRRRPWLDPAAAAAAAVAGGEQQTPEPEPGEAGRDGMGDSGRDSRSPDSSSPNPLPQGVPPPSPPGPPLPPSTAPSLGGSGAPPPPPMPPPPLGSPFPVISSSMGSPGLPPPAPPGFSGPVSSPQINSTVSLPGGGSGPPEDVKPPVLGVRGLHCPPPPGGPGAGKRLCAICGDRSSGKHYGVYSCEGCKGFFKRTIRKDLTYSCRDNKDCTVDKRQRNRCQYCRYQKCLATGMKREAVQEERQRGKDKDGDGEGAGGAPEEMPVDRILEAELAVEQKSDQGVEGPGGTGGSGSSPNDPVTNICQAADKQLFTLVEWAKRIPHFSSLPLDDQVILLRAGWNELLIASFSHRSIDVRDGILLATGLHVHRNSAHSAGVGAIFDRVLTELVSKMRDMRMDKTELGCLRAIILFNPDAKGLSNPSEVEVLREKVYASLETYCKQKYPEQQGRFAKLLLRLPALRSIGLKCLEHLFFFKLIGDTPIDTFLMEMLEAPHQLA

As to `N#CC(c1ccccc1)c1ccccc1`, the call in assay [1], in assay [2], in assay [3], in assay [4], in [5] and in [6] was inactive. Further, the outcome in assay [7], in assay [8], in assay [11], in [12], in assay [13] and in assay [14] was inactive. The result in assay [15] and in assay [16] was inactive. For the same molecule, the AC50 (commonly the concentration giving half of the maximal activity seen) was 83.2 µM (active) in assay [9] and 49.1 µM (active) in [10].

`O=S(=O)(O)OOS(=O)(=O)O`: the molecule was called inactive in [17], in assay [3], in assay [4], in assay [5], in assay [6] and in [18]. Moreover, the call in assay [7], in assay [8], in assay [9], in assay [10] and in assay [19] was inactive.

Regarding `CCCOC(=O)c1ccccc1C(=O)OCCC`, the result in assay [17], in assay [3], in [4], in assay [5], in assay [18] and in assay [7] was inactive. Moreover, the molecule was called inactive in assay [11], in assay [12], in assay [13], in [14], in [15] and in [20]. In addition, the results for the AC50 in [9] and in assay [10] were 86.3 µM (active) and 76.1 µM (active), respectively.

As for `N#Cc1cccc(C#N)c1`, the result in assay [1], in [2], in assay [17], in assay [3], in assay [4] and in assay [5] was inactive. The result in assay [6], in [18], in assay [7], in [8], in [9] and in [11] was inactive. The outcome in assay [12], in assay [13], in assay [14], in assay [15], in [20] and in assay [16] was inactive. For the same molecule, the molecule was classed as inactive in [19].

Consider `Nc1c(Cl)c(Cl)c(Cl)c(Cl)c1Cl`, for which the result in assay [1], in [2], in [3], in [6], in assay [18] and in assay [7] was inactive. Also, the molecule was called inactive in [8], in assay [9] and in [19]. Further, the AC50 in assay [10] is 28.6 µM (active).

On to `Oc1ccc(Cl)cc1`, for which the outcome in assay [2], in assay [17], in assay [4], in assay [5], in assay [6] and in [18] was inactive. In addition, the molecule was called inactive in [8], in assay [11], in assay [12], in assay [13], in assay [14] and in [15]. The outcome in [20], in assay [16] and in [19] was inactive.

`CCCCOC(=O)CCC(=O)OCCCC`: the outcome in assay [2], in assay [17], in assay [3], in [4], in assay [6] and in [18] was inactive. Also, the result in assay [7], in assay [10], in [11], in assay [15] and in assay [16] was inactive.

Consider `CCOC(=O)C1OC1(C)c1ccccc1` (stereo not given), for which the molecule was called inactive in [1], in [2], in assay [3], in assay [4], in assay [18] and in [8]. Besides, the molecule was called inactive in assay [11], in [12], in assay [13], in assay [14], in assay [15] and in assay [20]. Further, the result in assay [16] and in assay [19] was inactive. The AC50 in assay [9] was 100 µM (active).

In the case of `C[C@]12CCC(=O)C(O)=C1CC[C@@H]1[C@@H]2CC[C@]2(C)C(=O)CC[C@@H]12`, the result in assay [1], in assay [2], in assay [17], in [3], in assay [4] and in assay [7] was inactive. Besides, the call in assay [8], in assay [9], in assay [11], in [12], in [14] and in [15] was inactive. Besides, the outcome in [20] and in assay [16] was inactive.
